HCMV antiviral: blocks human cytomegalovirus replication; HFF cells, HCMV-luciferase reporter, 72 h; active compounds read low; activity change, negative = inhibition, % at 57.5 µM; 4.5% of 410,000 active; in the data active = activity change below about -60%; inconclusive = no clear call, values can overlap the other calls; inactive = above about -39%
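Human foreskin fibroblasts infected with luciferase-reporter HCMV at MOI 1 PFU/cell, compounds at two doses. Luciferase measured 72 h post infection; normalized to buffer-only basal and Salinomycin (10uM) controls.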
AmpC detergent: AmpC beta-lactamase inhibition with detergent present; P00811; AmpC hydrolysis of nitrocefin, absorbance 480 nm, 0.01% Triton; Potency, µM (doses to about 114 µM), actives largely listed as inhibitors; 0.041% of 370,000 active; also: nearly all actives have a fitted effect of over 25% in size
Target sequence (P00811 whole entry, looked up): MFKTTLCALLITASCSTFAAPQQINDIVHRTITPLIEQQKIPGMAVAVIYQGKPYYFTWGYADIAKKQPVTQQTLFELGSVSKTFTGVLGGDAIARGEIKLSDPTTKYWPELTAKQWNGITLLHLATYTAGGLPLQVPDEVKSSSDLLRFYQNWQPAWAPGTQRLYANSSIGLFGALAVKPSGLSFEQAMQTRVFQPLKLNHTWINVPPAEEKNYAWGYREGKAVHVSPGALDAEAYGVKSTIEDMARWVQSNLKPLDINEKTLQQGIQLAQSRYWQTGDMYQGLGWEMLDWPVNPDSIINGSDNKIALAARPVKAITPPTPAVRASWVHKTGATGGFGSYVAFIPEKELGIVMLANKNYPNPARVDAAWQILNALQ
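20 mM phosphate pH 7.0 + 0.01% (detergent screen) or 0.0001% Triton X-100; 5.3 nM AmpC reagent; cpd preinc 15 min RT; nitrocefin (800 uM stock) to start; A480 q20 s × 4 min; Activity was normalised to no-enzyme and no-compound control wells.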
HCV inhibitor: inhibitors of hepatitis C virus infection | Huh7.5.1 HCVcc-Cre infection, luciferase reporter, 44 h | 3.4% of 340,000 active | AID 651820 | Potency, µM (doses to about 41.8 µM), most hits filed as inhibitors
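Whole-lifecycle infectious HCVcc-Cre system; cells 1,000/well, compound then virus (~0.5 moi) added 4 h after plating, 44 h culture. Luciferase read 15 sec following 15 min substrate incubation, room temp.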
FMDV antiviral: blocks foot and mouth disease virus; FMDV antiviral cell-based qHTS; Potency, µM (doses to about 57.9 µM), usual class: inhibitors; 1.2% of 410,000 active; AID 1159524; calls by dose curve; tested in HEK293T cells; also: read-out not given here; nearly all actives have a fitted effect of over 45% in size
AmpC inh no detg: AmpC beta-lactamase inhibition without detergent | P00811 | AmpC nitrocefin hydrolysis, absorbance 480 nm, 0.0001% Triton | Potency, µM (top dose mostly 57.1 µM), actives largely listed as inhibitors | 0.52% of 330,000 active | AID 485341; also: nearly all actives have a fitted effect of over 20% in size
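AmpC (5.3 nM in the dispensed reagent) in 20 mM phosphate pH 7.0 with 0.01% (detergent screen) or 0.0001% Triton X-100 was preincubated with compounds for 15 min at room temperature. Nitrocefin was then added from an 800 uM solution, and hydrolysis was followed at 480 nm.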
Each line names hits and unclear results; the compound was inactive in the other large screens; ! = not active in a repeat. This is a sample that favours compounds with a hit; in the whole collection about 7.3% have one here. Unless noted, calls follow the shape of the dose curve; as a rule, active = well fitted curve in the direction sought with a large enough effect; inconclusive = small, poorly fitted or top-dose-only effect, or another doubt; inactive = no such curve, though single readings can be large; an effect the other way counts as inactive or inconclusive.

CC(NCC(O)COCCC12CC3CC(CC(C3)C1)C2)c1ccccc1 (stereo unspecified)	HCMV antiviral -98, HCV inhibitor 7.9µM, FMDV antiviral 32µM
N#C/C(=C\c1ccc(N2CCOCC2)o1)c1ccccc1	HCV inhibitor 11µM (no result: FMDV antiviral)
CCOC(=O)c1c(NC(C)=O)sc2c(OCC(O)CN(CC)CC)c(Br)ccc12 (stereo unspecified)	HCMV antiviral -101, HCV inhibitor 5.6µM
O=C(N[C@H]1CC[C@@H](CCNS(=O)(=O)c2ccccc2Cl)O[C@@H]1CO)c1ccccc1	none (no result: AmpC detergent, HCV inhibitor, AmpC inh no detg)
Cc1cccc2sc(N(CCN(C)C)C(=O)c3ccc4c(c3)OCCO4)nc12	none (no result: HCV inhibitor, AmpC inh no detg)
N#Cc1c(SCC(=O)Nc2nc3ccc(Br)cc3s2)sc2c(O)cc(=O)[nH]c12	AmpC inh no detg 25µM
CC(C)CC(=O)N(c1nnc(-c2cccnc2)s1)C1CCCC1	none
COc1ccc(C(=O)NCC(c2cccs2)N2CCc3ccccc32)cc1OC (stereo unspecified)	AmpC detergent inconclusive, HCV inhibitor inconclusive
CC1Cc2ccccc2N1C(=O)c1ccc(N2CCCCC2)c([N+](=O)[O-])c1 (stereo unspecified)	none
CCCCCn1nc2ccccc2c1OC	none (no result: AmpC detergent, HCV inhibitor, FMDV antiviral, AmpC inh no detg)
Cc1cccc2c1nc(-c1ccccc1)n1cnnc21	HCMV antiviral -69, FMDV antiviral inconclusive
CCOC(=O)CN1C(=O)C(Sc2n[nH]c(-c3ccc(C)cc3)n2)CCc2ccccc21 (stereo unspecified)	HCMV antiviral inconclusive, AmpC detergent inconclusive, HCV inhibitor inconclusive, FMDV antiviral 28µM
CCN1CCN(C(=O)CCCCCn2c(=O)[nH]c3cc(C(=O)OC)ccc3c2=O)CC1	none
CCC(CC)=NNC(=O)c1ccccc1OCc1ccc(F)cc1	HCMV antiviral inconclusive, AmpC detergent inconclusive, HCV inhibitor inconclusive
N#Cc1ccc(C(=O)Nc2cccc(NC(=O)c3ccco3)c2)c(F)c1	HCMV antiviral -74, HCV inhibitor inconclusive
Cc1ccc(C)c(NC(=O)CSc2nnc(NC(=O)C3CC3)s2)c1	none (no result: HCV inhibitor)
c1ccc(-c2nc(NCC3CCCO3)c3ccccc3n2)nc1 (stereo unspecified)	HCMV antiviral -97, HCV inhibitor inconclusive
O=C(Cc1ccc(Cl)cc1)Nc1ccccc1N1CCN(C(=O)c2ccccc2)CC1	HCMV antiviral inconclusive, HCV inhibitor inconclusive, FMDV antiviral 35µM
CCOc1ccc(C(=O)Nc2cc(NC(=O)c3ccc(OCC)c(Cl)c3)cc(C(=O)O)c2)cc1Cl	HCMV antiviral inconclusive
CCOC(=O)c1cn(-c2ccccc2)nc1-c1ccncc1	HCV inhibitor 10µM
CCOC(=O)N1CCN(C(=O)C(C)N(c2ccc(Oc3ccccc3)cc2)S(C)(=O)=O)CC1 (stereo unspecified)	HCMV antiviral -65.4, HCV inhibitor inconclusive, FMDV antiviral inconclusive
COc1cccc(C(O)c2ncc(-c3cccc(F)c3)[nH]2)c1 (stereo unspecified)	none (no result: AmpC detergent, HCV inhibitor, AmpC inh no detg)
O=C(Nc1cccc(C(=O)NC2CC2)c1)c1ccc(Cl)c(S(=O)(=O)N2CCOCC2)c1	HCV inhibitor inconclusive, FMDV antiviral inconclusive
COc1cccc(OC)c1C1=NCC(=O)Nc2c1oc1ccc(Br)cc21	HCMV antiviral -95, AmpC detergent inconclusive, HCV inhibitor inconclusive
O=c1c(Cl)c(Cl)cnn1Cc1nnc(-c2ccccc2Br)o1	HCMV antiviral -99, AmpC detergent inconclusive, HCV inhibitor inconclusive, FMDV antiviral inconclusive
CN(Cc1ccccc1)C(=O)c1cccc(NC(=O)Cc2ccc(NC(=O)C3CCN(C(=O)CCc4ccccc4)CC3)cc2)c1	HCMV antiviral -91, HCV inhibitor 2.2µM, FMDV antiviral 18µM (no result: AmpC detergent, AmpC inh no detg)
Cc1cccc2c1NC(=O)/C2=C\C(=O)c1cccs1	FMDV antiviral inconclusive
CCCCOc1ccc(CCN)cc1Cl	HCMV antiviral -60, HCV inhibitor inconclusive
O=[N+]([O-])c1cc(Cl)c2cccnc2c1O	HCMV antiviral -74
CCOC(=O)N1CCC(c2cc(=O)n3[nH]c(C)c(-c4ccc(F)cc4)c3n2)CC1	AmpC detergent inconclusive, HCV inhibitor inconclusive, AmpC inh no detg 25.1µM
Cc1cccc(-n2cnc3c(sc4nc(N5CCOCC5)c5c(c43)CCCC5)c2=O)c1	HCMV antiviral inconclusive, HCV inhibitor 18µM, FMDV antiviral inconclusive
COc1ccc(OC)c(Nc2nc(N(C)c3ccccc3)nc(N)c2[N+](=O)[O-])c1	HCV inhibitor 5µM
COc1cccc(NC(=O)N(C)C[C@H]2OCc3cn(nn3)CCCC(=O)N([C@H](C)CO)C[C@@H]2C)c1	none (no result: AmpC detergent, HCV inhibitor, FMDV antiviral, AmpC inh no detg)
Cc1ccc(C)c2c1[nH]c1ccc([N+](=O)[O-])cc12	HCV inhibitor 10µM
Cc1cc(CN2CCN(c3cccc(C)c3C)CC2)cs1	HCMV antiviral -69 (no result: HCV inhibitor, AmpC inh no detg)
CC(C)(C)c1ccc(S(=O)(=O)NC(=O)C2(C)CCN2C(=O)Cc2cccs2)cc1 (stereo unspecified)	none (no result: AmpC detergent, HCV inhibitor, AmpC inh no detg)
CS(=O)(=O)c1ncc(Cl)c(C(=O)Nc2c(C(=O)Nc3ccccc3)oc3ccccc23)n1	FMDV antiviral 28µM (no result: HCV inhibitor, AmpC inh no detg)
COC(=O)C(Nc1cc(OC)ccc1OC)(c1ccc(F)cc1)C(Nc1cc(OC)ccc1OC)c1ccc(Br)cc1 (stereo unspecified)	none (no result: AmpC detergent, HCV inhibitor, FMDV antiviral, AmpC inh no detg)
COC(=O)c1ccc2c(=O)n(CCCCCC(=O)O)c(=S)[nH]c2c1	HCMV antiviral -63, FMDV antiviral inconclusive
CCOC(=O)N1c2ccccc2Sc2ccccc21	HCV inhibitor inconclusive
COCCn1ccc2c(OCC(=O)NCc3ccc(F)cc3)cccc2c1=O	none (no result: HCV inhibitor, AmpC inh no detg)
CC(O)(COc1ccccc1)c1ccc2c(c1)CN(Cc1cccc3cccnc13)CCO2 (stereo unspecified)	none (no result: HCMV antiviral, AmpC detergent, HCV inhibitor, AmpC inh no detg)
COc1cc(NC(=O)CCN2CC(C)OC(C)C2)cc(OC)c1 (stereo unspecified)	none
CCOC(=O)c1sc(N2C(=O)c3oc4cc(C)c(C)cc4c(=O)c3C2c2cccc(O)c2)nc1C (stereo unspecified)	none (no result: HCV inhibitor, AmpC inh no detg)
COc1ccccc1S(=O)(=O)Cc1ccc(C(=O)N2CCN(c3cccc(Cl)c3)CC2)o1	HCMV antiviral -67, HCV inhibitor 13µM, FMDV antiviral 18µM
CC(C)(C)c1ccc(C(=O)OCC(=O)NC2CC2)cc1	none
COc1ccc(-c2cc(C(F)(F)F)n3nc(C(=O)N4CCCCC4)cc3n2)cc1	HCMV antiviral inconclusive, HCV inhibitor 11µM (no result: FMDV antiviral)
O=[N+]([O-])c1cc(Br)ccc1C[n+]1ccccc1	none (no result: AmpC detergent, AmpC inh no detg)
O=C(NC1CCCCC1)N1CCN(Cc2ccco2)CC1	HCMV antiviral -63.2
Cc1onc(-c2ccccc2)c1C(=O)Nc1nc(-c2ccc(F)c(F)c2)cs1	HCV inhibitor inconclusive, AmpC inh no detg inconclusive
NS(=O)(=O)c1cccc(NC(=O)c2ccc(NS(=O)(=O)c3cccc([N+](=O)[O-])c3)cc2)c1	HCMV antiviral -75 (no result: AmpC detergent)
O=C(NCCCn1ccnc1)c1cc2nc(-c3ccc(Br)cc3)cc(C(F)(F)F)n2n1	HCV inhibitor 7.1µM
CCN(CC)CCCC(C)Nc1nccc2c(Cl)cccc12 (stereo unspecified)	HCV inhibitor 10µM (no result: AmpC detergent, AmpC inh no detg)
CCOc1ccc(CN2CCN(C(=O)c3cccc4ccccc34)CC2)cc1	HCMV antiviral inconclusive, AmpC detergent inconclusive, HCV inhibitor 7.08µM, FMDV antiviral inconclusive
Cc1nc2ccccn2c1CN(C)C(=O)C1CCC(=O)N(Cc2cccc(F)c2)C1 (stereo unspecified)	none
Cc1ccnc(Nc2nc(-c3sc(C)nc3C)cs2)c1	HCMV antiviral -107, HCV inhibitor 8.9µM (no result: AmpC detergent, AmpC inh no detg)

Screens from PubChem.
